ALDH1A1 block – qHTS Assay for Inhibitors of Aldehyde Dehydrogenase 1 (ALDH1A1); Purified ALDH1A1, NADH fluorescence, propionaldehyde substrate; Potency, µM (doses to about 75.3 µM), for the others: at the highest dose activity, negative = inhibition, usual class: inhibitors; 220,000 compounds, 7.3% hits;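 note: potency is the fitted concentration of half-maximal effect; plate controls were no enzyme wells and a reference inhibitor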
PNC inhibitor – High Content Assay for Compounds that inhibit the Assembly of the Perinucleolar Compartment; PC3M PTB-GFP, PNC prevalence imaging, 16 h; stronger effect = lower value; activity change (PNC), negative = inhibition, % at 10 µM; 140,000 compounds, 3.1% hits; AID 2417, 2010;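 active = readout at or below -70, meaning at least 70% loss of cells showing the perinucleolar compartment, a nuclear body marking cancer cells; inconclusive = readout between -30 and a set limit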;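 note: plate controls were DMSO wells for no effect and camptothecin positive control wells for full effect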
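Read-out is percentage of cells bearing a perinucleolar compartment, from automated 20x imaging of fixed, Hoechst-stained PC3M PTB-GFP cells. Cells were seeded 4 h, then exposed 16 h to compound (23 nl of library stock) in duplicate plates.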
LMNA splice mod – qHTS Assay for Modulators of Lamin A Splicing; HeLa LMNA splicing GFP/RFP minigene ratio, 48 h; Potency, µM (series often up to 46.1 µM), inactives show at the highest dose ratio change, negative = inhibition, actives largely listed as inhibitors; 200,000 compounds, 0.01% hits; AID 1487, 2009; active = well fitted inhibition curve with a large enough effect in the signal ratio, with a control signal flat, not every such curve was filed as active; inconclusive = small, poorly fitted or top-dose-only effect, or effect the other way, or a change in a side signal; the % refers to the signal ratio; note: potency is the fitted concentration of half-maximal effect
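S3 HeLa cells stably expressing lamin A-EGFP splicing minigene plus DsRed2, 600 cells/well, 48 h compound exposure at 37C. Laser-scanning cytometry; analysed as GFP (500-530 nm)/RFP (575-640 nm) total intensity ratio; 0.5% DMSO vehicle.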
HPGD inh – qHTS Assay for Inhibitors of HPGD (15-Hydroxyprostaglandin Dehydrogenase). 15-hydroxyprostaglandin dehydrogenase [NAD(+)] (Homo sapiens), P15428. purified HPGD, NADH fluorescence kinetic, PGE2 substrate. Potency, µM, inactives show at the top dose activity change, negative = inhibition, actives largely listed as inhibitors. 150,000 compounds, 4.3% hits. AID 894, 2007; note: potency is the fitted concentration of half-maximal effect
Target sequence (P15428 whole entry, looked up): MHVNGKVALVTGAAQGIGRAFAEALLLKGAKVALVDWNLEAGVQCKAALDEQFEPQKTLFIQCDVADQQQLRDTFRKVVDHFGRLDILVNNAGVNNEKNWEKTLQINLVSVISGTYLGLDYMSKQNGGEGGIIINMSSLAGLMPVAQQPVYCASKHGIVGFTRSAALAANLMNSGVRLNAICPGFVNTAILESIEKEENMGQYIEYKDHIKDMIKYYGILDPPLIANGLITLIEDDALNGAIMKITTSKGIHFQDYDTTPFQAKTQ
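20 nM HPGD preincubated 15 min at room temperature with compound in 50 mM Tris-HCl pH 8, 0.01% Tween 20. Started with 1 mM NAD+ and 30 uM prostaglandin E2; NADH fluorescence (360/450 nm) read 5 times over 30-s intervals, last minus first.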
12-hLO inh – qHTS Assay for Inhibitors of 12-hLO (12-human lipoxygenase) | purified 12-hLO, xylenol orange hydroperoxide absorbance | 150,000 compounds, 0.12% hits | AID 1452, 2008 | Polyunsaturated fatty acid lipoxygenase ALOX12 (Homo sapiens), P18054 | Potency, µM (top dose mostly 57.1 µM), without a hit: at the highest dose activity change, negative = inhibition, usual class: inhibitors; active = well fitted inhibition curve with a large enough effect; inconclusive = small, poorly fitted or top-dose-only effect; note: potency is the fitted concentration of half-maximal effect; nearly all actives have a fitted effect of over 55% in size
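150 nM 12hLO, 25 mM Hepes pH 7.0 + 0.01% Triton X-100; cpd preinc 15 min RT; 40 uM arachidonic acid, 30 min RT; Fe-XO 30 min; A573/A405 ratio as read-out.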
* hit, by the source's call; [ ] = remark or other dose. Hits are enriched below; roughly 10% of the tested compounds scored in any of these assays. Unless noted, calls come from the whole dose curve; as a rule, active = well fitted inhibition curve with a large enough effect (not every such curve was filed as active); inconclusive = small, poorly fitted or top-dose-only effect, or another doubt; inactive = no such curve, though single readings can be large or run the other way. Unless noted, % is set by controls: 0 for no effect and ±100 for the full control effect.

Results for O=C(c1ccccc1Cl)N1CCNCC1 ?
ALDH1A1 block: 3.1%; PNC inhibitor: 22.2; LMNA splice mod: 8.6%; HPGD inh: -9.1%; 12-hLO inh: -2.6%

How did CCOC(=O)c1c(C)[nH]c(/C(C)=N/O)c1C do in these assays?
ALDH1A1 block: -14.1%; PNC inhibitor: -1.9; LMNA splice mod: 9.7%; HPGD inh: inconclusive; 12-hLO inh: -5.7%

Results for COC(=O)C1=C(C)N(CCc2c[nH]c3ccccc23)C(=O)/C1=C\N(C)C ?
ALDH1A1 block: 12.6µM*; LMNA splice mod: 16.0%[46 µM]

Results for CN(CC(CC(=O)Nc1nncs1)c1ccccc1)S(=O)(=O)c1ccc(Br)cc1 (configuration not stated) ?
ALDH1A1 block: 12.6µM*; PNC inhibitor: inconclusive; LMNA splice mod: -2.4%; HPGD inh: -10.5%; 12-hLO inh: -24.6%

Results for COc1ccc(Nc2nc(C)nc3c2nnn3Cc2ccccc2)cc1OC ?
ALDH1A1 block: inconclusive; PNC inhibitor: 8.7; LMNA splice mod: inconclusive; HPGD inh: inconclusive; 12-hLO inh: -4.4%

What do the screens show for `COc1cc(/C=C(\C#N)C(=O)c2ccc(O)c(O)c2)cc(I)c1O`?
ALDH1A1 block: inconclusive; LMNA splice mod: -25.3%; HPGD inh: 17.8µM*; 12-hLO inh: inconclusive

How did CC1(C)CC(=O)C(C(C2=C(O)CC(C)(C)CC2=O)c2ccc([N+](=O)[O-])cc2)C(=O)C1 (configuration not stated) do in these assays?
ALDH1A1 block: inconclusive; PNC inhibitor: inconclusive; LMNA splice mod: -0.2%; 12-hLO inh: -4.6%

How did CCCCCCn1cnc2c(oc3nc4c(cc32)CCCC4)c1=O do in these assays?
ALDH1A1 block: 3.55µM*; PNC inhibitor: -4.9; LMNA splice mod: -6.8%; HPGD inh: -17.7%; 12-hLO inh: -2.0%

What do the screens show for `Cc1ccc2cc3c(N)c(C(=O)N4CCOCC4)sc3nc2c1`?
ALDH1A1 block: 4.7%; PNC inhibitor: 8.4; LMNA splice mod: -4.6%; 12-hLO inh: -2.3%

How did Cc1oc2ncnc(N3CCCCC3)c2c1C(=O)NCC1CCN(Cc2ccccc2F)CC1 do in these assays?
LMNA splice mod: 3.4%[46 µM]

What do the screens show for `CC(C)[C@@H](CC(=O)N[C@@H]1CCNC[C@H]1C(=O)N[C@H](CC(=O)N[C@@H](CCC(=O)O)CC(=O)O)Cc1ccccc1)NC(=O)C[C@H](Cc1c[nH]c2ccccc12)NC(=O)[C@@H]1CNCC[C@H]1N`?
ALDH1A1 block: 4.4%; HPGD inh: -6.2%; 12-hLO inh: 0.6%

Results for COc1cc(CN2CC(=O)N(c3ccc(C)c(C)c3)C2=S)cc(OC)c1OC ?
ALDH1A1 block: -13.8%; PNC inhibitor: 60.4; LMNA splice mod: -15.9%; HPGD inh: -9.4%; 12-hLO inh: 1.3%

How did Cc1cc(O)c2c(c1O)C(=O)c1c(O)cc(C)c(O)c1C2=O do in these assays?
ALDH1A1 block: -8.5%; HPGD inh: -14.1%; 12-hLO inh: -9.0%

How did CC(C)N(c1ccccc1)c1ccc(NC(=O)C2CCCO2)cc1 (configuration not stated) do in these assays?
ALDH1A1 block: inconclusive; PNC inhibitor: -18.3; LMNA splice mod: -5.2%; HPGD inh: -8.6%; 12-hLO inh: -7.9%

Results for COc1ccc(NC(=O)CC2C(=O)N(c3cccc(OC)c3)C(=O)N2Cc2ccco2)cc1 (configuration not stated) ?
ALDH1A1 block: 15.8µM*

Results for O=c1c(-c2cccs2)nc2cncnc2n1Cc1ccccc1 ?
ALDH1A1 block: inconclusive; LMNA splice mod: 7.7%

How did Cc1ccc(SC(CC(=O)c2ccc(C)cc2)C(=O)O)cc1 (configuration not stated) do in these assays?
ALDH1A1 block: 0.126µM*; PNC inhibitor: inconclusive; LMNA splice mod: inconclusive; HPGD inh: -20.0%; 12-hLO inh: 3.7%

How did CCS(=O)(=O)c1nnnn1-c1ccccc1S(C)(=O)=O do in these assays?
ALDH1A1 block: inconclusive; PNC inhibitor: -116.6*; LMNA splice mod: inconclusive; HPGD inh: -4.8%; 12-hLO inh: -0.5%

What do the screens show for `Cc1cccc(-n2ccnc2SCC(=O)Nc2nccs2)c1C`?
ALDH1A1 block: -10.5%; PNC inhibitor: -26.7; LMNA splice mod: inconclusive; HPGD inh: -5.8%; 12-hLO inh: 0.8%

What do the screens show for `O=C(NCC1CCCO1)c1cc(-c2ccc(Cl)cc2Cl)on1` (configuration not stated)?
ALDH1A1 block: inconclusive; PNC inhibitor: 29.2; LMNA splice mod: -1.4%; HPGD inh: 8.91µM*; 12-hLO inh: 1.0%

What do the screens show for `COc1ccc(-n2nc(C(=O)NCc3ccco3)c3c4ccccc4n(C)c3c2=O)cc1`?
ALDH1A1 block: inconclusive; PNC inhibitor: -13.4; LMNA splice mod: -0.7%; HPGD inh: inconclusive; 12-hLO inh: 2.9%

How did COC(=O)[C@@H](NC(=O)Nc1ccc(OC(F)(F)F)cc1)C(C)C do in these assays?
ALDH1A1 block: inconclusive; PNC inhibitor: 0.0; LMNA splice mod: -7.9%; HPGD inh: 28.2µM*; 12-hLO inh: 0.0%

Results for CCOc1ccc(NC2c3ccccc3C(=O)N2Cc2ccco2)cc1 (configuration not stated) ?
ALDH1A1 block: 5.62µM*; PNC inhibitor: -7.6; LMNA splice mod: inconclusive; HPGD inh: -21.2%; 12-hLO inh: -8.6%

How did O=C(O)CSc1nnnn1-c1ccccc1 do in these assays?
ALDH1A1 block: 3.2%; PNC inhibitor: inconclusive; LMNA splice mod: 2.0%; HPGD inh: -6.9%; 12-hLO inh: 3.2%

How did Cn1c(Cc2ccccc2)nnc1SCC(=O)Nc1ccc2c(c1)OCO2 do in these assays?
ALDH1A1 block: 2.9%; PNC inhibitor: 22.1; LMNA splice mod: -3.5%; HPGD inh: 2.2%; 12-hLO inh: 2.1%

Results for C[C@H]1Cc2c(COc3ccccc3)nc3c(c2CO1)CN(C(=O)c1cccnc1)CC3 ?
ALDH1A1 block: -6.0%[13.5 µM]; LMNA splice mod: -8.2%[9.22 µM]; HPGD inh: -3.1%; 12-hLO inh: 0.4%[11.4 µM]

Results for COc1ccc(-c2n[nH]c(=S)n2N)c(OC)c1 ?
ALDH1A1 block: 25.1µM*; LMNA splice mod: -6.3%[46 µM]

Results for CC(C)C(=O)N(c1ccc(F)cc1)C1C=CS(=O)(=O)C1 (configuration not stated) ?
ALDH1A1 block: 28.2µM*; PNC inhibitor: -1.9; LMNA splice mod: 1.9%; 12-hLO inh: -3.0%

How did COc1ccccc1NC(=O)Cn1nc(C(F)(F)F)c2c1CCCC2 do in these assays?
ALDH1A1 block: 2.0%; PNC inhibitor: 4.4; LMNA splice mod: -0.6%; HPGD inh: -13.2%; 12-hLO inh: -5.8%

How did Nn1c(Cc2cccc3ccccc23)nnc1SCc1c(Cl)cccc1Cl do in these assays?
ALDH1A1 block: inconclusive; PNC inhibitor: -9.8; LMNA splice mod: inconclusive; HPGD inh: 7.94µM*; 12-hLO inh: -5.0%

What do the screens show for `CC(C)(C)C(=O)Cn1ncc(Br)c(Br)c1=O`?
ALDH1A1 block: 7.94µM*
